This is a sample that favours compounds with a hit; in the whole collection about 6.7% have one here.
C diff HTS: inhibitors of Clostridium difficile growth | 86,000 compounds, 0.25% hits | Clostridium difficile clinical isolate growth, OD600, 24 h; active compounds read low | growth activity, negative = inhibition, % at 16 µg/mL (by protocol);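 active = mean growth activity at or below -80% and every replicate also at or below -80%; inconclusive = mean at or below -80% but some replicate above -80%; inactive = mean growth activity above -80%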;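 note: 0% = DMSO wells and -100% = levofloxacin 16 µg/mL wells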
T cruzi growth-1: T. cruzi proliferation inhibition. T. cruzi beta-gal in NIH3T3, GalScreen luminescence, 90 h. inhibition, % at 8.34 µM. 77,000 compounds, 5.9% hits;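 active = mean inhibition above about 93%, with at least 55% of replicates each passing it, limit read from the data, passing the limit was not always enough; inconclusive = only one of those two conditions holds; inactive = neither condition holds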
Pf Dd2 growth: inhibitors of Plasmodium falciparum Dd2 growth | P. falciparum Dd2 growth, SYBR Green, 72 h; active compounds read low | activity change, % at 10 µM | 94,000 compounds, 2.3% hits | AID 1159554; in the data active = activity change below about -80%; inconclusive = no clear call, values can overlap the other calls
T cruzi growth-2: Trypanosoma cruzi proliferation inhibition. shares compounds with T cruzi growth-1. T. cruzi beta-gal in NIH3T3, GalScreen luminescence, 90 h. inhibition, % at 8.35 µM. 5,600 compounds, 72% hits;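 active = mean replicate inhibition above about 95% and at least 55% of replicates individually reaching it, limit read from the data; inconclusive = only one of the two criteria is met; inactive = neither criterion is met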
T cruzi growth-3: inhibitors of T. cruzi proliferation; shares compounds with T cruzi growth-1; T. cruzi beta-gal in NIH3T3, GalScreen luminescence, 90 h; inhibition, % at 2.09 µM; 5,600 compounds, 21% hits; AID 651740;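 active = mean inhibition above about 95%, with at least 55% of replicates also reaching it, limit read from the data; inconclusive = meets just one of the two conditions; inactive = meets neither condition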;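 note: plate controls were neutral control median for no effect and positive control median for full effect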
3T3 cytotox: cytotoxicity in mouse NIH/3T3 fibroblasts; NIH/3T3 viability, CellTiter-Glo ATP luminescence, 90 h; cytotoxicity (signal decrease), % at 8.35 µM; 5,600 compounds, 14% hits; shares compounds with T cruzi growth-1;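 active = mean signal decrease across replicates above about 35% based on untreated-well scatter, with enough replicates individually passing, limit read from the data; inconclusive = no rule stated though some were filed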;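 note: 0% = median of neutral control wells and 100% = median of positive control wells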
NIH3T3 tox 2: cytotoxicity in mouse NIH/3T3 fibroblasts. shares compounds with T cruzi growth-1. NIH/3T3 viability, CellTiter-Glo ATP luminescence, 90 h. inhibition, % at 24.9 µM. 5,600 compounds, 56% hits;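 active = mean loss of cell viability signal at or above a set limit, and enough replicates individually reaching it; inconclusive = meets only the mean limit or only the replicate share; inactive = meets neither condition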;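 note: 0% = median of neutral control wells and 100% = median of positive control wells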
* marks the source's active call; other numbers are inactive results; ? = inconclusive; · = no result shown.

SMILES | C diff HTS | T cruzi growth-1 | Pf Dd2 growth | T cruzi growth-2 | T cruzi growth-3 | 3T3 cytotox | NIH3T3 tox 2
C[C@@H]1CCCCO[C@@H](CN(C)CC2CCCCC2)[C@@H](C)CN([C@H](C)CO)C(=O)c2cc(NC(=O)Nc3cccc4ccccc34)ccc2O1 | 10 | ? | -33 | 105* | 105* | 18 | 36*
CN1C(=O)c2cc(NC(=O)c3ccc(F)c(F)c3)ccc2OC[C@H]2O[C@H](CC(=O)N[C@@H]3CCN(Cc4ccccc4)C3)CC[C@H]21 | 8 | 91 | · | · | · | · | ·
CC(C)C#Cc1ccc([C@H]2[C@H](C#N)N(C(=O)c3ccccn3)[C@H]2CO)cc1 | -5 | 81 | -3 | · | · | · | ·
C[C@@H]1CCCCO[C@@H](CN(C)Cc2ccncc2)[C@H](C)CN([C@H](C)CO)C(=O)c2cc(NC(=O)Nc3ccc(C(F)(F)F)cc3)ccc2O1 | 16 | 88 | -23 | · | · | · | ·
Cc1ccccc1S(=O)(=O)N1CC[C@@H]2[C@H]1c1cc(-c3cccc(F)c3)ccc1N[C@@H]2CO | 1 | 107* | 22 | 100* | 48 | 28 | 106*
CCC(=O)N1CC2(C1)[C@H](c1ccc(-c3ccc(C#N)cc3)cc1)[C@@H](CO)N2C(C)=O | -6 | · | 16 | · | · | · | ·
CNC(=O)C[C@@H]1CC[C@@H]2[C@H](COC[C@H](O)CN2C(=O)Nc2cccc(OC)c2)O1 | · | 42 | -4 | · | · | · | ·
O=C(CCN1CCCCC1)NCC[C@@H]1CC[C@H](NC(=O)C2CCCCC2)[C@H](CO)O1 | 1 | · | 25 | · | · | · | ·
C[C@H]1CN([C@@H](C)CO)C(=O)c2cccc(NC(=O)Nc3cccc4ccccc34)c2O[C@@H]1CN(C)C(=O)Nc1ccc(F)cc1 | 2 | 15 | -3 | · | · | · | ·
COCC(=O)Nc1ccc2c(c1)C(=O)N(C)[C@H]1CC[C@@H](CC(=O)NCc3ccccc3)O[C@@H]1CO2 | 12 | 34 | 1 | · | · | · | ·
CCC(=O)N(C)C[C@H]1Oc2cc(C#CCN(C)C)ccc2S(=O)(=O)N([C@@H](C)CO)C[C@@H]1C | -1 | 102* | -2 | 104* | ? | 26 | 19
C[C@@H]1CN([C@@H](C)CO)C(=O)c2cc(NC(=O)Cc3ccccc3)ccc2O[C@@H]1CN(C)Cc1ccc(Cl)c(Cl)c1 | 14 | 105* | 1 | 98* | 16 | 28 | 96*
C[C@@H]1CN([C@@H](C)CO)C(=O)c2cc(C#CCN(C)C)cnc2O[C@@H]1CN(C)Cc1ccc(C(=O)O)cc1 | 2 | 109* | 17 | ? | 22 | -15 | 1
O=C(C[C@@H]1C[C@H]2c3cc(NS(=O)(=O)c4ccc(F)cc4)ccc3O[C@H]2[C@@H](CO)O1)NCc1ccc(Oc2ccccc2)cc1 | · | 115* | -16 | ? | 54 | 37* | 67*
C[C@H]1CN([C@@H](C)CO)C(=O)c2c(c3ccccc3n2C)-c2ccccc2CO[C@@H]1CN(C)S(=O)(=O)c1ccc(C#N)cc1 | · | 56 | -73 | · | · | · | ·
CCCC(=O)N1CC2(C1)CN(C(=O)C1CCCCC1)[C@@H](CO)c1[nH]c3cc(OC)ccc3c12 | 1 | · | 7 | · | · | · | ·
C[C@H](CO)N1C[C@H](C)[C@H](CN(C)C(=O)Nc2ccc3c(c2)OCO3)OCCCC[C@H](C)Oc2ccc(NC(=O)C3CCCCC3)cc2C1=O | -3 | 97* | -47 | 109* | 46 | -10 | -19
COc1ccc2c3c(n(C)c2c1)[C@H](CO)N(Cc1cccc(F)c1)CC31CCN(C)CC1 | 12 | · | -47 | · | · | · | ·
C[C@@H]1CCCCO[C@H](CN(C)C(=O)Nc2ccc(F)cc2)[C@H](C)CN([C@@H](C)CO)C(=O)c2cc(NC(=O)C3CCCCC3)ccc2O1 | 6 | ? | -75 | 97* | 48 | -2 | 18
COc1ccc(CN(C)C[C@H]2OCCCC[C@@H](C)Oc3ccc(NC(=O)Nc4cccc5ccccc45)cc3C(=O)N([C@@H](C)CO)C[C@@H]2C)cc1 | -43 | ? | -90* | 97* | 101* | 41* | 103*
CO[C@@H]1CC[C@H]2CCN(C)C(=O)CCCN(C)C(=O)c3cccc(C#N)c3OC[C@@H]1O2 | -5 | -5 | · | · | · | · | ·
C[C@H]1CN([C@@H](C)CO)S(=O)(=O)c2ccc(-c3cccc(F)c3)cc2O[C@@H]1CN(C)S(C)(=O)=O | · | -47 | 15 | · | · | · | ·
C[C@H](CO)N1C[C@H](C)[C@@H](CN(C)S(=O)(=O)c2ccc(Cl)cc2)Oc2ccc(NC(=O)Nc3ccc(C(F)(F)F)cc3)cc2CC1=O | 19 | -79 | -28 | · | · | · | ·
CC(C)NC(=O)N(C)C[C@H]1OCCCC[C@H](C)Oc2ccc(NC(=O)c3ccccc3)cc2C(=O)N([C@H](C)CO)C[C@@H]1C | -5 | 47 | 20 | · | · | · | ·
COc1ccc2c3c(n(C)c2c1)[C@H](CO)N(C(=O)C1CCCCC1)CC31CN(C(=O)Nc2cccc(F)c2)C1 | 2 | · | -25 | · | · | · | ·
SMILES | C diff HTS | T cruzi growth-1 | Pf Dd2 growth | T cruzi growth-2 | T cruzi growth-3 | 3T3 cytotox | NIH3T3 tox 2
CCCC#Cc1ccc([C@@H]2[C@H](C#N)N(C(=O)CN3CCOCC3)[C@H]2CO)cc1 | 4 | 99* | 18 | 90 | 51 | -5 | 13
Cc1ccc(S(=O)(=O)N(C)C[C@@H]2OCCCC[C@H](C)Oc3ccc(NC(=O)Nc4cccc5ccccc45)cc3C(=O)N([C@@H](C)CO)C[C@H]2C)cc1 | 2 | · | -76 | · | · | · | ·
COc1ccc(NC(=O)N2CC(=O)N3[C@@H](CO)[C@H](c4ccc(C5=CCCC5)cc4)[C@@H]3C2)cc1 | 1 | · | -8 | · | · | · | ·
COc1ccccc1-c1ccc2c(c1)O[C@H](CN(C)S(=O)(=O)c1ccccc1)[C@H](C)CN([C@@H](C)CO)S2(=O)=O | 9 | ? | -51 | 103* | 63 | 17 | 44*
COc1ccc(S(=O)(=O)Nc2ccc3c(c2)C(=O)N([C@@H](C)CO)C[C@H](C)[C@H](CN(C)C(=O)Nc2ccc(C(F)(F)F)cc2)OCCCC[C@H](C)O3)cc1 | 11 | 71 | -56 | · | · | · | ·
CS(=O)(=O)N1CCCCN2[C@H](C1)[C@H](c1ccc(C#Cc3ccccn3)cc1)[C@@H]2CO | 1 | 112* | 17 | 96* | 39 | 5 | -6
C[C@@H]1CN([C@@H](C)CO)S(=O)(=O)c2ccc(Br)cc2O[C@@H]1CN(C)Cc1ccncc1 | 1 | 7 | 10 | · | · | · | ·
C[C@H](CO)N1C[C@H](C)[C@H](CN(C)S(=O)(=O)c2ccccc2)OCCCC[C@H](C)Oc2ccc(NC(=O)NC3CCCCC3)cc2C1=O | -15 | · | -17 | · | · | · | ·

Screening results deposited in PubChem by Broad Institute.
